Compound activity from PubChem BioAssay.
In the library only some 2.5% were active in any assay of this set; here they are far more common.
aSyn rescue = rescues yeast growth from alpha-synuclein toxicity. Potency, µM (highest dose often 46.1 µM), actives largely listed as activators. 370,000 compounds, 0.14% hits. Yeast expressing alpha-synuclein, growth rescue, BacTiter-Glo, 24 h; further: nearly all actives have a fitted effect of over 65% in size
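Rescue of yeast growth: cells expressing toxic alpha-synuclein, induced in galactose at OD600 0.02, incubated with compound 24 h at 30 C. ATP luminescence quantified growth; inhibitors of toxicity appear as activators.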
TDP43 rescue = rescues yeast growth from TDP-43 toxicity. AID 652104. 410,000 compounds, 1.8% hits. Potency, µM (doses to about 46.1 µM), hits mostly activators. TDP-43 expressing yeast growth rescue, BacTiter-Glo, 24 h; further: nearly all actives have a fitted effect of over 50% in size
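Yeast expressing TDP-43 (pregrown in raffinose, seeded at OD600=0.02 in galactose medium) exposed to compounds 24 hr at 30 deg C. Growth read by BacTiter-Glo luminescence; rescue of toxicity appears as increased signal.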
Apoferritin bind = binds horse apoferritin like a general anesthetic; apoferritin/1-aminoanthracene competitive binding, fluorescence; 350,000 compounds, 0.074% hits; AID 485281; P02791; Potency, µM (series often up to 77.5 µM), hits mostly inhibitors; further: nearly all actives have a fitted effect of over 20% in size
Target sequence (P02791 2-175 limits assumed): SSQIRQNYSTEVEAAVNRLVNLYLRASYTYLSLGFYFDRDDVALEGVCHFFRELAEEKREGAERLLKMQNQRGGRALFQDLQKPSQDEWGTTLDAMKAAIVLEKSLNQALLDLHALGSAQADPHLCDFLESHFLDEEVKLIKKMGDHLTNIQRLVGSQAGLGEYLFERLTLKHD
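In PBS, apoferritin at 10 uM is loaded with 1-AMA from a 50% saturated solution. After 10 min of compound exposure at ambient temperature, reduced 535 nm fluorescence indicates probe displacement.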
pAkt inh = inhibitors of Akt phosphorylation; AID 651550; activity change, % for hits at 50 µM; 360,000 compounds, 0.32% hits; Neuro2A IGF-stimulated pAkt S473 HTRF, 20 min; stronger effect = lower value; in the data active means activity change below about -80%; inconclusive means mostly about -51% to -80%
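Single-point screen (50 µM final compound) in Neuro2A cells stimulated 20 min with 6 nM IGF at 37 deg C. After lysis, Ser473-phosphorylated Akt read by HTRF (ex 330 nm, em 615/665 nm) as the 665/615 ratio.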
Mito fusion yeast = blocks mitochondrial division or promotes mitochondrial fusion. S. cerevisiae fusion-defective mutant growth rescue, CellTiterGlo 48 h. 320,000 compounds, 0.23% hits. Potency, µM (top dose mostly 46.1 µM), most hits filed as activators; further: nearly all actives have a fitted effect of over 45% in size
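Compounds are tested for their ability to restore growth of mitochondrial fusion-defective yeast strains at non-permissive 37C in YPEG medium over 48 hours. Viability is quantified by luciferase luminescence.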
CCT modulator = modulators of cytosolic chaperonin (CCT/TRiC) activity. purified chaperonin ATPase assay, HTRF ADP detection, 30 min. activity change, % (concentration not given with the values), hits read low. 360,000 compounds, 0.3% hits. AID 651819; in the data active means activity change below about -30%
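First, chaperonin was dispensed at 40 nM or 20 nM final depending on batch activity. Next, compounds were pinned at 76 uM and ATP added at 10 uM. After 30 min at 37 °C, ADP detection reagents ran 30 min at ambient temperature.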
Of the large screens only hits and unclear results are named; the others gave an inactive call; ! = not active in a repeat. Unless noted, the call rests on the fitted dose curve; in most records, active means well fitted curve in the direction sought with a large enough effect; inconclusive means small, poorly fitted or top-dose-only effect, or another doubt; inactive means no such curve, though single readings can be large; an effect the other way counts as inactive or inconclusive.

CCc1ccc(N=c2c([N+](=O)[O-])nn(-c3ccc4c(c3)OCCO4)n2O)cc1	TDP43 rescue 20µM, Apoferritin bind inconclusive
C/C(=N\Nc1cc(-c2ccccc2)nc(-c2ccc(Br)cc2)n1)c1cccc(N)c1	CCT modulator -65 (no result: Apoferritin bind, Mito fusion yeast)
Cc1ccc(C(C)C)c(OCc2ccc(C(=O)N/N=C/c3cccc(O)c3O)cc2)c1	aSyn rescue 12.6µM, TDP43 rescue 12.6µM, Apoferritin bind inconclusive
O=C1c2sc3nc4n(c(=O)c3c2CCC1Br)CCCCC4 (centres undefined)	TDP43 rescue 12.6µM
Cc1ccc(OCC(=O)Nc2ccc(Cl)c(-c3nc4ncccc4o3)c2)cc1C	aSyn rescue inconclusive, TDP43 rescue 18µM, Apoferritin bind inconclusive (no result: pAkt inh, Mito fusion yeast, CCT modulator)
COc1ccccc1N1CCN(C(=O)c2ccc(Cn3c(=S)[nH]c4cc5c(cc4c3=O)OCO5)cc2)CC1	CCT modulator -31
Cc1cc(Nc2cccc(Cl)c2C)n2nc(Cc3ccccc3)nc2n1	TDP43 rescue 22µM, Apoferritin bind inconclusive (no result: aSyn rescue, pAkt inh, Mito fusion yeast, CCT modulator)
CCCC(=O)Nc1nc(-c2ccc3c(c2)OCCO3)cs1	TDP43 rescue 10µM
CC(C)(C)c1csc(NC(=O)C2COc3ccccc3O2)n1 (centres undefined)	none
COc1ccc(-c2noc(CCC(=O)O)n2)cc1	none
Cc1cc(Br)ccc1NC(=O)COC(=O)c1ccccc1OCC(N)=O	none (no result: TDP43 rescue, Apoferritin bind, pAkt inh, Mito fusion yeast, CCT modulator)
COCCNc1nc2cc(-c3ccccc3)sc2c(=O)n1C	TDP43 rescue 20µM (no result: Apoferritin bind, Mito fusion yeast)
COc1ccc(C2CC(O)(c3ccccc3)Oc3cc(OC)ccc32)cc1 (centres undefined)	aSyn rescue inconclusive, TDP43 rescue 20µM, Apoferritin bind inconclusive, Mito fusion yeast inconclusive
O=C(O)c1ccc(Oc2nc3ccccc3s2)cc1	aSyn rescue inconclusive, TDP43 rescue 13µM (no result: Apoferritin bind, Mito fusion yeast)
COc1ccc(C(NC(=O)COc2ccc(C#N)cc2)c2ccc(OC)cc2)cc1	none (no result: TDP43 rescue, Apoferritin bind, pAkt inh, Mito fusion yeast, CCT modulator)
COc1ccc(Cn2c(C(=O)O)c(CNCCc3ccccc3Cl)c3ccc(C)cc32)cc1	TDP43 rescue inconclusive (no result: aSyn rescue, pAkt inh, Mito fusion yeast, CCT modulator)
CCSc1nnc(NC(=O)C2CCN(C(=O)c3ccco3)CC2)s1	none (no result: TDP43 rescue, Apoferritin bind, pAkt inh, Mito fusion yeast, CCT modulator)
COc1ccccc1CNC(=O)COc1ccc(Br)c(C)c1	TDP43 rescue 17.8µM
COC(=O)c1ccccc1NC(=O)C1CCCN(C(=O)c2cnn(-c3ccc(F)cc3)c2-n2cccc2)C1 (centres undefined)	TDP43 rescue 35µM (no result: pAkt inh, Mito fusion yeast, CCT modulator)
COc1cc(S(=O)(=O)n2ccc(C)n2)ccc1Cl	CCT modulator -48 (no result: TDP43 rescue)
Cc1ccc(NC(=O)CN2C(=O)c3cccnc3Sc3ccccc32)cc1C	Apoferritin bind inconclusive (no result: aSyn rescue, pAkt inh, Mito fusion yeast, CCT modulator)
CCCCC(=O)Nc1ccc(NC(=O)c2ccccc2OC)cn1	pAkt inh -108%
CC(C)(C)NCC(=O)N/N=C/c1ccc(OCc2ccccc2)cc1	TDP43 rescue 22µM, Apoferritin bind inconclusive
Brc1ccsc1/C=N/Nc1ccccc1	TDP43 rescue 10µM (no result: Apoferritin bind, Mito fusion yeast)
Fc1ccc(CNc2ncnc3onc(-c4ccc(F)cc4)c23)cc1	TDP43 rescue 13µM (no result: pAkt inh, Mito fusion yeast, CCT modulator)
O=C(NCCOCCn1c(=O)oc2ccccc21)Nc1ccc(Cl)cc1	none (no result: aSyn rescue, pAkt inh, Mito fusion yeast, CCT modulator)
C#CCn1c(=O)c2c(nc(/C=C/c3cccc(OC)c3)n2C)n(CCCO)c1=O	none (no result: aSyn rescue, TDP43 rescue, pAkt inh, Mito fusion yeast, CCT modulator)
CCCCOc1ccc(C(=O)NCCc2csc3nc(-c4ccccc4F)nn23)cc1	Apoferritin bind inconclusive (no result: aSyn rescue, pAkt inh, Mito fusion yeast, CCT modulator)
COc1ccccc1CNC(=O)COc1ccccc1C	TDP43 rescue inconclusive
Cc1ccc(CC(=O)Nc2cc([N+](=O)[O-])ccc2F)cc1	none
COc1ccc(CNC(=O)C(CCSC)NS(=O)(=O)c2ccc3c(c2)oc(=O)n3C)cc1 (centres undefined)	none (no result: aSyn rescue, pAkt inh, Mito fusion yeast, CCT modulator)
CC(=O)c1ccc(NC(=O)N2CCN(c3cccc(Cl)c3)CC2)cc1	TDP43 rescue 13µM, Apoferritin bind inconclusive
